These results are taken from PubChem BioAssay.

Unmarked numbers belong to inactive results. For part of these data: Potency and affinity values are given separately. The source made the active and inactive calls. Unless noted, how the calls were made is not given here.

A short description of experiment [1]: antimalarial activity against Dd2 strain (AID 2302;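 active means growth inhibition above 50% at the single 2 µM test dose, taken to imply half-maximal potency below 2 µM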;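 further: 0% = DMSO untreated growth and 100% = chloroquine plus artemisinin killed control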). As to conditions: P. falciparum Dd2 in RBCs, LDH growth readout, 72 h; at 2 µM; hits give high values.
The nature of experiment [2]: HepG2 cytotoxicity, primary screen, cytotoxicity control for P. falciparum antimalarial project, cell-based, ATP luminescence (AID 2303;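 active means inhibition above 50%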;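 further: 0% = DMSO wells and 100% = digitonin-killed cells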). The note with it: HepG2 viability, 24-48 h, at 10 µM, hits give high values.
For experiment [3], the target named is L-lactate dehydrogenase (Plasmodium falciparum (isolate CDC / Honduras)) (UniProt Q27743). Description: PfLDH activity inhibition – cell lysate, 3D7 strain, counter-screen for P. falciparum growth inhibition project (AID 2304).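 Further: 0% = vehicle and 100% = reference inhibitor.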 As to conditions: P. falciparum 3D7 crude extract, LDH APAD/NBT absorbance; at 2 µM; hits give high values. A general note: The purpose of a counterscreen is to sort out artefacts and off-target activity.
L-lactate dehydrogenase (Plasmodium falciparum (isolate CDC / Honduras)), sequence (Q27743 whole entry, looked up): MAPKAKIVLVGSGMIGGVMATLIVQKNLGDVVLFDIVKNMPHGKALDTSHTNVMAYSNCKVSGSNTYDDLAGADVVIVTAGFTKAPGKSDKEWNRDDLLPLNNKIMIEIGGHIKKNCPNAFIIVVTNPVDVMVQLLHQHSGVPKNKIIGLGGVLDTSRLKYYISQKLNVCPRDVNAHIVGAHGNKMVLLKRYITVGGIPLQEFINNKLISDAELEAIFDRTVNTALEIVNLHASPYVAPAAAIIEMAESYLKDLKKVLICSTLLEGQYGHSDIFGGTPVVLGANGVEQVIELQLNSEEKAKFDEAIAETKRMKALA

Experiment [4] in a line: inhibition of 3D7 malaria parasite growth – strain 3D7 (AID 2306).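 Further: 0% = DMSO wells and 100% = chloroquine plus artemisinin control wells.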 The note with it: P. falciparum 3D7 erythrocytic growth, LDH absorbance, 72 h; at 2 µM; hits give high values.
Experiment [5] deals with Calcium-dependent protein kinase 1 (Plasmodium falciparum (isolate 3D7)) (UniProt P62344). Description: PfCDPK1 kinase inhibitors, biochemical, TCAMS library (AID 1159585; cut-off not given, nearly all actives have IC50 up to about 0.98 µM;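 further: inhibitors leave more ATP so luminescence rises with inhibition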). The note with it: recombinant PfCDPK1, Kinase-Glo ATP depletion luminescence. On the technique in general: In Kinase-Glo more light means more ATP remaining.
Calcium-dependent protein kinase 1 (Plasmodium falciparum (isolate 3D7)), sequence (P62344 whole entry, looked up): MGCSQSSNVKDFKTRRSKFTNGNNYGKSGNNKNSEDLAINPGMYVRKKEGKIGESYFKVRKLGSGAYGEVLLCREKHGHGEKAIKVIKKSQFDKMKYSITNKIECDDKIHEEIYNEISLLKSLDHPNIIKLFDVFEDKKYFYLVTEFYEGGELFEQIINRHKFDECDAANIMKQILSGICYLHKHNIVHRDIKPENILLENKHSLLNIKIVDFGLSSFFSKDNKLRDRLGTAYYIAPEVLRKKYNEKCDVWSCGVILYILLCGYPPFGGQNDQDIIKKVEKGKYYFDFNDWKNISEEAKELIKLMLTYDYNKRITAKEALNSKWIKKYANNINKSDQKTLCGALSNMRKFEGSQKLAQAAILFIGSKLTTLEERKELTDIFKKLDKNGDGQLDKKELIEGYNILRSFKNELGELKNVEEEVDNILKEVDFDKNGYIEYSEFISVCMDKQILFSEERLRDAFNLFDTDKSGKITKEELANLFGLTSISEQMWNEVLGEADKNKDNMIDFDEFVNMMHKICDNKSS
Experiment [6] deals with Plasmodium falciparum protein kinase 6 (PK6, PF3D7_1337100) (UniProt Q8IDW1). Description: PfPK6 kinase inhibitors, biochemical, TCAMS library (AID 1159586). The note with it: recombinant PfPK6, Kinase-Glo ATP depletion luminescence.
Plasmodium falciparum protein kinase 6 (PK6, PF3D7_1337100), sequence (Q8IDW1 1-305): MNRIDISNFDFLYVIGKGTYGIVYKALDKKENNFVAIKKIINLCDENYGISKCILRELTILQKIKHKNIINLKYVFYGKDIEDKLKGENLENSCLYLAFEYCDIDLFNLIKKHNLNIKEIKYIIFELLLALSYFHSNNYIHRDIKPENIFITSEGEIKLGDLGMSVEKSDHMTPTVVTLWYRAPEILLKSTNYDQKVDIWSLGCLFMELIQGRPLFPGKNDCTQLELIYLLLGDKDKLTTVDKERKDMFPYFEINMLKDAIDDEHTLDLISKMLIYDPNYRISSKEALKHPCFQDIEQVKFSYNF
In experiment [7] the target is Protein kinase 7 (PK7), Plasmodium falciparum 3D7 (PF3D7_0213400) (UniProt Q7YTF7). Description: inhibition of Plasmodium PK7 catalytic activity – biochemical, TCAMS antimalarial set, Kinase-Glo luminescence (AID 1159587). The note with it: recombinant PfPK7, Kinase-Glo ATP depletion luminescence.
Protein kinase 7 (PK7), Plasmodium falciparum 3D7 (PF3D7_0213400), sequence (Q7YTF7 1-343): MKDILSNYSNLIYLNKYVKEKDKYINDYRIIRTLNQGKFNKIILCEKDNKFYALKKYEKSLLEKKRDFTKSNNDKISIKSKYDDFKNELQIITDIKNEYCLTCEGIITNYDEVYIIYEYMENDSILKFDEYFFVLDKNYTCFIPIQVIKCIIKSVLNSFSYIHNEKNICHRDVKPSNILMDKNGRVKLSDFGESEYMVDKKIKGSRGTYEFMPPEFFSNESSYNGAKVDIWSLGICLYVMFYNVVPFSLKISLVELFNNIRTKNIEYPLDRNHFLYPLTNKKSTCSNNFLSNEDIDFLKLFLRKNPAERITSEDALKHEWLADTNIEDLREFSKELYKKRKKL
The target in experiment [8] is Calcium-dependent protein kinase 4 (Plasmodium falciparum (isolate 3D7)) (UniProt Q8IBS5). Description: PfCDPK4 kinase inhibitors, biochemical, TCAMS library (AID 1159588; cut-off not given, nearly all actives have IC50 up to about 0.91 µM). The note with it: recombinant PfCDPK4, Kinase-Glo ATP depletion luminescence.
Calcium-dependent protein kinase 4 (Plasmodium falciparum (isolate 3D7)), sequence (Q8IBS5 whole entry, looked up): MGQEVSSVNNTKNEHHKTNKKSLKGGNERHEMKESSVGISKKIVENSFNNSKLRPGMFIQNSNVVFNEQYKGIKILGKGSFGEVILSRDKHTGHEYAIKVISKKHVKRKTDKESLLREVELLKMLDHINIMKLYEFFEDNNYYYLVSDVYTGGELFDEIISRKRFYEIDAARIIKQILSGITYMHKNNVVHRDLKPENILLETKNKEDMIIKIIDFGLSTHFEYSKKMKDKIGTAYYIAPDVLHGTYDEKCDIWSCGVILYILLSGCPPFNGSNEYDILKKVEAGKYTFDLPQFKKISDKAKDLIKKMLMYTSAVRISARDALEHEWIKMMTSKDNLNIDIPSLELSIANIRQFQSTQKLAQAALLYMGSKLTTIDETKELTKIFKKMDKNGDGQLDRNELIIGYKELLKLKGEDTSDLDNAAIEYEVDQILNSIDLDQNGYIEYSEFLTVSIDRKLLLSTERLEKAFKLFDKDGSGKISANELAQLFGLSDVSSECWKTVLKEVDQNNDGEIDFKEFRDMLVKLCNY

By inhibition is commonly meant the relative decrease from the control value, in per cent.

Turning to `CCc1ccc(C2CCN(CCCCNC(=O)c3ccc(NC(=O)c4ccc(Cl)cc4)cc3)CC2)c(OCC(=O)OC)c1`, the growth inhibition in experiment [1] is 12%; in experiment [4] it was 95% (active). The inhibition in experiment [2] is 32%; in experiment [3] it was 6%. Besides, the result in experiment [5], in experiment [6], in experiment [7] and in experiment [8] was inactive.

`COc1ccccc1CNC(=O)c1nn(-c2ccc(Cl)cc2)c(=O)c2ccccc12`: the growth inhibition in experiment [1] was 80% (active); in experiment [4] it was 101% (active). Further, the inhibition in experiment [2] is -2%; in experiment [3] it was 6%. Besides, the result in experiment [5], in experiment [6], in experiment [7] and in experiment [8] was inactive.

Turning to `CCNc1cc(C(=O)N[C@@H](Cc2ccccc2)[C@H](O)CNC23CCC(CC2)C3)cc(N2CCCCS2(=O)=O)c1`, the figures for the growth inhibition in experiment [1] and in experiment [4] were 99% (active) and 97% (active), respectively. Moreover, the inhibition in experiment [2] was 22%; in experiment [3] it was -2%. Moreover, the outcome in experiment [5], in experiment [6], in experiment [7] and in experiment [8] was inactive.

For `CCCNc1nc(Nc2ccccc2C)nc2ccccc12`, the growth inhibition in experiment [1] was 64% (active); in experiment [4], 95% (active). Moreover, the inhibition in experiment [2] was 13%; in experiment [3], 1%. Also, the result in experiment [5], in experiment [6], in experiment [7] and in experiment [8] was inactive.

Take `CCN(CCCN1CCCCC1)c1cc(C)nc(Nc2ccc(C)c(Br)c2)n1`: the growth inhibition in experiment [1] is 98% (active); in experiment [4], 102% (active). Further, the values for the inhibition in experiment [2] and in experiment [3] were 42% and -8%, respectively. For the same compound, the outcome in experiment [5], in experiment [6], in experiment [7] and in experiment [8] was inactive.

Turning to `COc1ccc(Cn2cncc2CN(CCC(C)C)C(=O)c2ccc(Cl)nc2Cl)cc1`, the results for the growth inhibition in experiment [1] and in experiment [4] were 61% (active) and 87% (active), respectively. Besides, the inhibition in experiment [2] was 19%; in experiment [3], -1%. Moreover, the outcome in experiment [5], in experiment [6], in experiment [7] and in experiment [8] was inactive.

As to `Cc1cccc2[nH]c(-c3ccc(-c4cccc(CNCc5ccc(S(C)(=O)=O)cc5)c4)s3)nc12`, the growth inhibition in experiment [1] is 91% (active); in experiment [4] it was 100% (active). Besides, the inhibition in experiment [2] was 31%; in experiment [3], -3%. The outcome in experiment [5], in experiment [6], in experiment [7] and in experiment [8] was inactive.

On to `CC1(C(=O)Nc2ccc([N+](=O)[O-])cc2O)CC2c3ccccc3C1c1ccccc12` (stereo not drawn), for which the growth inhibition was 16% in experiment [1] and 98% (active) in experiment [4]. The inhibition in experiment [2] was 37%; in experiment [3], 3%. Moreover, the outcome in experiment [5], in experiment [6], in experiment [7] and in experiment [8] was inactive.

`Cc1cc(N[C@@H](Cc2ccccc2)C(=O)NCCOc2ccccc2)nc(NCCc2ccccc2)n1`: the growth inhibition in experiment [1] was 68% (active); in experiment [4], 101% (active). The inhibition was 12% in experiment [2] and -1% in experiment [3]. The outcome in experiment [5], in experiment [6], in experiment [7] and in experiment [8] was inactive.

As for `CC(ON1C(N)=NC(N)=NC1(C)C)c1ccccc1` (stereo not drawn), the growth inhibition is 58% (active) in experiment [1] and 96% (active) in experiment [4]. In addition, the results for the inhibition in experiment [2] and in experiment [3] were 65% (active) and 0%, respectively. Further, the outcome in experiment [5], in experiment [6], in experiment [7] and in experiment [8] was inactive.

Regarding `CC(=O)N(C)c1cccc(CNc2cc(C)nc(Nc3ccc(C)cc3)n2)c1`, the growth inhibition in experiment [1] is 21%; in experiment [4] it was 97% (active). Also, the inhibition in experiment [2] is 8%; in experiment [3], -9%. Also, the outcome in experiment [5], in experiment [6], in experiment [7] and in experiment [8] was inactive.

For the compound `COc1ccc(NC(=O)NC2CCN(CCCCCNC(=O)/C=C/c3ccc(Cl)c(Cl)c3)C2)c(OC)c1` (stereo not drawn), the growth inhibition in experiment [1] was 9%; in experiment [4], 96% (active). For the same compound, the figures for the inhibition in experiment [2] and in experiment [3] were 24% and -3%, respectively. Also, the result in experiment [5], in experiment [6], in experiment [7] and in experiment [8] was inactive.

In the case of `Oc1ccc(Br)cc1-c1nc2ccc(Cl)cc2nc1-c1cc(Br)ccc1O`, the growth inhibition in experiment [1] was 64% (active); in experiment [4], 100% (active). Moreover, the inhibition in experiment [2] is -4%; in experiment [3], 5%. Further, the outcome in experiment [5], in experiment [6], in experiment [7] and in experiment [8] was inactive.

In the case of `Cc1cc(N[C@@H](Cc2ccccc2)C(=O)Nc2ccccc2)nc(NCCN2CCCC2)n1`, the results for the growth inhibition in experiment [1] and in experiment [4] were -5% and 94% (active), respectively. Moreover, the inhibition was 8% in experiment [2] and 0% in experiment [3]. Moreover, the result in experiment [5], in experiment [6], in experiment [7] and in experiment [8] was inactive.

Regarding `C(=Cc1nc2ccccc2s1)c1ccc2c(c1)OCCO2`, the figures for the growth inhibition in experiment [1] and in experiment [4] were 96% (active) and 98% (active), respectively. For the same compound, the inhibition in experiment [2] was 13%; in experiment [3] it was 1%. Further, the outcome in experiment [5], in experiment [6], in experiment [7] and in experiment [8] was inactive.

`CNc1ccc(CNCc2cccc(-c3ccc(-c4nc5ccccc5[nH]4)cc3)c2)cc1`: the growth inhibition was 80% (active) in experiment [1] and 102% (active) in experiment [4]. The inhibition in experiment [2] was 18%; in experiment [3], -5%. The result in experiment [5], in experiment [6], in experiment [7] and in experiment [8] was inactive.

Consider `Cn1cc(CN2CCCC(COC(c3ccccc3)c3ccccc3)C2)cn1` (stereo not drawn), for which the growth inhibition in experiment [1] and in experiment [4] was 99% (active) each time. The inhibition in experiment [2] was 24%; in experiment [3], 0%. Further, the outcome in experiment [5], in experiment [6], in experiment [7] and in experiment [8] was inactive.

For the compound `Cc1cc(O)c(CNC2CCCCC2)cc1C`, the growth inhibition in experiment [1] and in experiment [4] was 95% (active) throughout. Besides, the inhibition in experiment [2] is 6%; in experiment [3], -2%. The outcome in experiment [5], in experiment [6], in experiment [7] and in experiment [8] was inactive.

On to `Cc1onc(-c2ccccc2)c1C(=O)Nc1nc(-c2ccccn2)nc2ccsc12`, for which the growth inhibition in experiment [1] is 78% (active); in experiment [4] it was 97% (active). For the same compound, the values for the inhibition in experiment [2] and in experiment [3] were 23% and -4%, respectively. Besides, the outcome in experiment [5], in experiment [6], in experiment [7] and in experiment [8] was inactive.

`Cc1[nH]nc2cc(Nc3ccnc(Nc4cccc(CN5CCOCC5)c4)n3)ccc12`: the results for the growth inhibition in experiment [1] and in experiment [4] were -10% and 83% (active), respectively. Also, the inhibition was 33% in experiment [2] and -8% in experiment [3]. The outcome in experiment [5], in experiment [6], in experiment [7] and in experiment [8] was inactive.

Regarding `Cc1ccc(C2=NNC3(S2)C(=O)Nc2ccc(C)cc23)cc1` (stereo not drawn), the growth inhibition in experiment [1] is 89% (active); in experiment [4] it was 95% (active). Also, the values for the inhibition in experiment [2] and in experiment [3] were 35% and 6%, respectively. The outcome in experiment [5], in experiment [6], in experiment [7] and in experiment [8] was inactive.
